# In the supplement of paper PMC4466140:
# Columns and labels:
# Test in all cases: SPOT peptide array binding signal intensity (averaged, normalized) (arbitrary units (background-subtracted, floor 0; scale differs between SH3 domains)); higher = stronger binding of the SH3 domain to the peptide
# AgAbp1 = target: AgAbp1
# Method in brief: (§1)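 GST-fused SH3 domains from four yeast species were expressed in E. coli BL21(DE3), purified on glutathione Sepharose and incubated at 10 μg/ml overnight at 4°C in TBS-based blocking buffer on cellulose membranes carrying synthetic 15-mer peptides, with cysteines replaced by serines. Bound protein was detected with anti-GST antibody, an HRP anti-mouse secondary and luminol, then imaged and quantified with Genespotter. Binding signal is the normalized, background-subtracted spot intensity averaged over replicates, in arbitrary units that differ between domains.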
# AgBbc1 = target: AgBbc1
# Method in brief: as §1
# AgBem1-D1 = target: AgBem1-D1
# Method in brief: as §1
# AgBzz1-D1 = target: AgBzz1-D1
# Method in brief: as §1
# AgBzz1-D2 = target: AgBzz1-D2
# Method in brief: as §1
# AgCyk3 = target: AgCyk3
# Method in brief: as §1
# AgFus1 = target: AgFus1
# Method in brief: as §1
# AgHof1 = target: AgHof1
# Method in brief: as §1
# AgHse1 = target: AgHse1
# Method in brief: as §1
# AgLsb1 = target: AgLsb1
# Method in brief: as §1
# AgLsb4 = target: AgLsb4
# Method in brief: as §1
# AgMyo5 = target: AgMyo5
# Method in brief: as §1
# AgNbp2 = target: AgNbp2
# Method in brief: as §1
# AgRvs167 = target: AgRvs167
# Method in brief: as §1
# AgSho1 = target: AgSho1
# Method in brief: as §1
# AgSla1-D1-D2 = target: AgSla1-D1-D2
# Method in brief: as §1
# AgSla1-D3 = target: AgSla1-D3
# Method in brief: as §1
# CaAbp1-D1 = target: CaAbp1-D1
# Method in brief: as §1
# CaAbp1-D2 = target: CaAbp1-D2
# Method in brief: as §1
# CaBbc1 = target: CaBbc1
# Method in brief: as §1
# CaBem1-D1 = target: CaBem1-D1
# Method in brief: as §1
# CaBzz1-D1 = target: CaBzz1-D1
# Method in brief: as §1
# CaBzz1-D2 = target: CaBzz1-D2
# Method in brief: as §1
# CaCyk3 = target: CaCyk3
# Method in brief: as §1
# CaFus1 = target: CaFus1
# Method in brief: as §1
# CaHof1 = target: CaHof1
# Method in brief: as §1
# CaHse1 = target: CaHse1
# Method in brief: as §1
# CaLsb1 = target: CaLsb1
# Method in brief: as §1
# CaLsb4 = target: CaLsb4
# Method in brief: as §1
# CaMyo5 = target: CaMyo5
# Method in brief: as §1
# CaNbp2 = target: CaNbp2
# Method in brief: as §1
# CaRvs167 = target: CaRvs167
# Method in brief: as §1
# CaRvs167-3 = target: CaRvs167-3
# Method in brief: as §1
# CaSho1 = target: CaSho1
# Method in brief: as §1
# CaSla1-D1-D2 = target: CaSla1-D1-D2
# Method in brief: as §1
# CaSla1-D3 = target: CaSla1-D3
# Method in brief: as §1
# ScAbp1 = target: ScAbp1
# Method in brief: as §1
# ScBbc1 = target: ScBbc1
# Method in brief: as §1
# ScBem1-D1 = target: ScBem1-D1
# Method in brief: as §1
# ScBzz1-D1 = target: ScBzz1-D1
# Method in brief: as §1
# ScBzz1-D2 = target: ScBzz1-D2
# Method in brief: as §1
# ScCyk3 = target: ScCyk3
# Method in brief: as §1
# ScFus1 = target: ScFus1
# Method in brief: as §1
# ScHof1 = target: ScHof1
# Method in brief: as §1
# ScHse1 = target: ScHse1
# Method in brief: as §1
# ScLsb1 = target: ScLsb1
# Method in brief: as §1
# ScLsb2 = target: ScLsb2
# Method in brief: as §1
# ScLsb3 = target: ScLsb3
# Method in brief: as §1
# ScLsb4 = target: ScLsb4
# Method in brief: as §1
# ScMyo3 = target: ScMyo3
# Method in brief: as §1
# ScMyo5 = target: ScMyo5
# Method in brief: as §1
# ScNbp2 = target: ScNbp2
# Method in brief: as §1
# ScPex13 = target: ScPex13
# Method in brief: as §1
# ScRvs167 = target: ScRvs167
# Method in brief: as §1
# ScSho1 = target: ScSho1
# Method in brief: as §1
# ScSla1-D1-D2 = target: ScSla1-D1-D2
# Method in brief: as §1
# ScSla1-D3 = target: ScSla1-D3
# Method in brief: as §1
# SpAbp1-D1 = target: SpAbp1-D1
# Method in brief: as §1
# SpBbc1 = target: SpBbc1
# Method in brief: as §1
# SpBzz1-D1 = target: SpBzz1-D1
# Method in brief: as §1
# SpBzz1-D2 = target: SpBzz1-D2
# Method in brief: as §1
# SpCyk3 = target: SpCyk3
# Method in brief: as §1
# SpHof1 = target: SpHof1
# Method in brief: as §1
# SpHof1-2 = target: SpHof1-2
# Method in brief: as §1
# SpHof1-3 = target: SpHof1-3
# Method in brief: as §1
# SpHse1 = target: SpHse1
# Method in brief: as §1
# SpLsb1 = target: SpLsb1
# Method in brief: as §1
# SpLsb4 = target: SpLsb4
# Method in brief: as §1
# SpMyo1 = target: SpMyo1
# Method in brief: as §1
# SpNbp2 = target: SpNbp2
# Method in brief: as §1
# SpPex13 = target: SpPex13
# Method in brief: as §1
# SpRvs167 = target: SpRvs167
# Method in brief: as §1
# SpSla1-D1-D2 = target: SpSla1-D1-D2
# Method in brief: as §1
# SpSla1-D3 = target: SpSla1-D3
# Method in brief: as §1
binder,measurement,setting,value
SSAAPPPPPRRATPE,SPOT peptide array binding signal intensity,AgAbp1,0.5
same,SPOT peptide array binding signal intensity,AgBbc1,602
same,SPOT peptide array binding signal intensity,AgBem1-D1,≤ 0
same,SPOT peptide array binding signal intensity,AgBzz1-D1,122
same,SPOT peptide array binding signal intensity,AgBzz1-D2,18
same,SPOT peptide array binding signal intensity,AgCyk3,≤ 0
same,SPOT peptide array binding signal intensity,AgFus1,4
same,SPOT peptide array binding signal intensity,AgHof1,0.5
same,SPOT peptide array binding signal intensity,AgHse1,11
same,SPOT peptide array binding signal intensity,AgLsb1,355
same,SPOT peptide array binding signal intensity,AgLsb4,1120
same,SPOT peptide array binding signal intensity,AgMyo5,8
same,SPOT peptide array binding signal intensity,AgNbp2,0.5
same,SPOT peptide array binding signal intensity,AgRvs167,446
same,SPOT peptide array binding signal intensity,AgSho1,3
same,SPOT peptide array binding signal intensity,AgSla1-D1-D2,1
same,SPOT peptide array binding signal intensity,AgSla1-D3,12
same,SPOT peptide array binding signal intensity,CaAbp1-D1,28.5
same,SPOT peptide array binding signal intensity,CaAbp1-D2,23
same,SPOT peptide array binding signal intensity,CaBbc1,268
same,SPOT peptide array binding signal intensity,CaBem1-D1,≤ 0
same,SPOT peptide array binding signal intensity,CaBzz1-D1,1350
same,SPOT peptide array binding signal intensity,CaBzz1-D2,293
same,SPOT peptide array binding signal intensity,CaCyk3,≤ 0
same,SPOT peptide array binding signal intensity,CaFus1,134
same,SPOT peptide array binding signal intensity,CaHof1,31
same,SPOT peptide array binding signal intensity,CaHse1,6
same,SPOT peptide array binding signal intensity,CaLsb1,0.5
same,SPOT peptide array binding signal intensity,CaLsb4,3810
same,SPOT peptide array binding signal intensity,CaMyo5,0.5
same,SPOT peptide array binding signal intensity,CaNbp2,1
same,SPOT peptide array binding signal intensity,CaRvs167,349
same,SPOT peptide array binding signal intensity,CaRvs167-3,0.5
same,SPOT peptide array binding signal intensity,CaSho1,≤ 0
same,SPOT peptide array binding signal intensity,CaSla1-D1-D2,1870
same,SPOT peptide array binding signal intensity,CaSla1-D3,0.25
same,SPOT peptide array binding signal intensity,ScAbp1,3
same,SPOT peptide array binding signal intensity,ScBbc1,0.5
same,SPOT peptide array binding signal intensity,ScBem1-D1,≤ 0
same,SPOT peptide array binding signal intensity,ScBzz1-D1,24
same,SPOT peptide array binding signal intensity,ScBzz1-D2,5
same,SPOT peptide array binding signal intensity,ScCyk3,1
same,SPOT peptide array binding signal intensity,ScFus1,≤ 0
same,SPOT peptide array binding signal intensity,ScHof1,7
same,SPOT peptide array binding signal intensity,ScHse1,≤ 0
same,SPOT peptide array binding signal intensity,ScLsb1,315
same,SPOT peptide array binding signal intensity,ScLsb2,49.5
same,SPOT peptide array binding signal intensity,ScLsb3,3110
same,SPOT peptide array binding signal intensity,ScLsb4,711
same,SPOT peptide array binding signal intensity,ScMyo3,124
same,SPOT peptide array binding signal intensity,ScMyo5,83.8
same,SPOT peptide array binding signal intensity,ScNbp2,36
same,SPOT peptide array binding signal intensity,ScPex13,300
same,SPOT peptide array binding signal intensity,ScRvs167,1890
same,SPOT peptide array binding signal intensity,ScSho1,3
same,SPOT peptide array binding signal intensity,ScSla1-D1-D2,1390
same,SPOT peptide array binding signal intensity,ScSla1-D3,≤ 0
same,SPOT peptide array binding signal intensity,SpAbp1-D1,160
same,SPOT peptide array binding signal intensity,SpBbc1,≤ 0
same,SPOT peptide array binding signal intensity,SpBzz1-D1,757
same,SPOT peptide array binding signal intensity,SpBzz1-D2,142
same,SPOT peptide array binding signal intensity,SpCyk3,2.5
same,SPOT peptide array binding signal intensity,SpHof1,10.2
same,SPOT peptide array binding signal intensity,SpHof1-2,33.5
same,SPOT peptide array binding signal intensity,SpHof1-3,366
same,SPOT peptide array binding signal intensity,SpHse1,10.5
same,SPOT peptide array binding signal intensity,SpLsb1,101
same,SPOT peptide array binding signal intensity,SpLsb4,2800
same,SPOT peptide array binding signal intensity,SpMyo1,876
same,SPOT peptide array binding signal intensity,SpNbp2,≤ 0
same,SPOT peptide array binding signal intensity,SpPex13,≤ 0
same,SPOT peptide array binding signal intensity,SpRvs167,1860
same,SPOT peptide array binding signal intensity,SpSla1-D1-D2,62
same,SPOT peptide array binding signal intensity,SpSla1-D3,0.5
